Tau fibril FP: tau fibrillization inhibition (FP); K18 P301L tau heparin fibrillization, Alexa594 FP, 6 h; P10636; 280,000 tested, 0.39% active; Potency, µM (titrated, usually from 57.7 µM), for inactives: at the top dose activity, negative = inhibition, usual class: inhibitors; note: nearly all actives have a fitted effect of over 55% in size
Target sequence (P10636 561-689 P618L limits assumed): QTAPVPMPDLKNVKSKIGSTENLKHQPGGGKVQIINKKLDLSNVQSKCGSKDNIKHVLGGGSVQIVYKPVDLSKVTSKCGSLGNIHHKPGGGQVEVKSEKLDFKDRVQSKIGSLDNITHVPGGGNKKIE
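Compound effects on tau fibrillization are measured by Alexa 594 fluorescence polarization (ex 555, em 632 nm). K18 P301L tau is used at 15 uM with 0.24 uM labeled tracer, and 20 uM heparin induces aggregation over 6 hr at 37 C.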
Tau fluor counter: counter-screen for tau fibril formation inhibitors. tau K18 P301L Alexa594 fluorescence, heparin fibrillization. Potency, µM (titrated, usually from 57.7 µM), for inactives: at the highest dose activity change, negative = decrease. 280,000 tested, 0.93% active; note: nearly all actives have a fitted effect of over 55% in size
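Human tau K18 P301L (15 uM unlabeled, 0.24 uM Alexa 594-labeled) in 100 mM sodium acetate pH 7 with 20 uM heparin, 6 hr at 37 C. ThT 30 uM added, 1 hr ambient; Alexa 594 FP and total fluorescence read at 555/632 nm.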
VP16 counter: Gal4-VP16 reporter inhibition counter-screen. Potency, µM (highest dose often 53.6 µM), for inactives: at the top dose activity, negative = inhibition, hits mostly inhibitors. 310,000 tested, 3.5% active. Drosophila S2 Gal4-VP16 UAS-luciferase, luminescence, 20 h;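 note: Gal4-VP16 expression switched on by copper sulfate through the metallothionein promoter; nearly all actives have a fitted effect of over 50% in size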
RORgamma inh: ROR gamma (mouse) transcription inhibition; P51450; Drosophila S2 Gal4-RORgamma UAS-luciferase reporter, 20 h; Potency, µM (highest dose often 53.6 µM), inactives show at the top dose activity change, negative = inhibition, actives largely listed as inhibitors; 310,000 tested, 5.4% active; note: nearly all actives have a fitted effect of over 60% in size
Target sequence (P51450 whole entry, looked up, the tested form may be a part): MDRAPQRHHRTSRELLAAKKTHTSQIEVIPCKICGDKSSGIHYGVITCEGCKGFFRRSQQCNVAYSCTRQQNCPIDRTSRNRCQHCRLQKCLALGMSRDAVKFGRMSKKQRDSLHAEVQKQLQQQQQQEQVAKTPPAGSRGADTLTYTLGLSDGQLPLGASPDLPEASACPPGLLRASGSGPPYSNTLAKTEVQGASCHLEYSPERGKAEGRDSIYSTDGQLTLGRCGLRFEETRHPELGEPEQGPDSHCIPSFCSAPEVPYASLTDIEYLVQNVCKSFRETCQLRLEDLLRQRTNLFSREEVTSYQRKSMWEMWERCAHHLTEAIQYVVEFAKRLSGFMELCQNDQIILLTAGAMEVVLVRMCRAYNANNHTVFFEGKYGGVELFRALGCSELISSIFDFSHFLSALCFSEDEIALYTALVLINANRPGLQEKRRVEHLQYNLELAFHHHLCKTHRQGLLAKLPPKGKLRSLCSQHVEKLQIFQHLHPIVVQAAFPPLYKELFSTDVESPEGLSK
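Luciferase reporter read in Schneider cells carrying Gal4-RORγ (mouse) and UAS-Photinus luciferase; cells given compound 1 h before 700 uM copper sulfate induction, then incubated 20 h at ambient temperature.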
Tau ThT inhib: inhibitors of human tau fibril formation, thioflavin T binding. 270,000 tested, 2.1% active. recombinant tau K18 P301L (four-repeat tau fragment), heparin-induced fibrillization, ThT fluorescence. Potency, µM (top dose mostly 57.4 µM), for inactives: at the top dose activity, negative = inhibition, usual class: inhibitors; note: nearly all actives have a fitted effect of over 55% in size
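In this qHTS, human K18 P301L tau is incubated with compound and heparin for 6 hr at 37 C, and Thioflavin T fluorescence then reports fibril load.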
An asterisk follows results filed as active; ? = inconclusive; nt = no result shown; [ ] = dose if it differs, or a comment. Only some compounds are listed: those with a hit (about 7.3% of all), similar ones and a draw of the others. Calls come from the whole dose curve; as a rule, active = well fitted curve in the direction sought with a large enough effect; inconclusive = small, poorly fitted or top-dose-only effect, or another doubt; inactive = no such curve, though single readings can be large; an effect the other way counts as inactive or inconclusive. % is set by controls: 0 for no effect and ±100 for the full control effect; potency is the fitted concentration of half-maximal effect.

SMILES	Tau fibril FP	Tau fluor counter	VP16 counter	RORgamma inh	Tau ThT inhib
Cc1ccc(C)n1-c1cccc(N)c1	-11%	?	2%	-15%	16µM*
Cc1cc(O)c(C=O)c2c1C(=O)Oc1c(COC(=O)/C=C/C(=O)O)c(O)c(C(=O)O)c(C)c1O2	3.5µM*	-33%	-6%	35%	8.9µM*
CCCOC(=S)Nc1ccccc1	1%	-6%	-20%	11µM*	-17%
COc1ccc2nc(/N=C/c3c(C)[nH]n(-c4ccc(C)cc4)c3=O)sc2c1	-19%	?	-8%	-71%	18µM*
COc1ccc(CNC(=S)Nc2ccc3nc(N4CCN(C)CC4)cc(C)c3c2)cc1	?	?	-1%	-29%	?
Cc1c(Cl)cccc1NC(=O)c1ccco1	nt	nt	?	-14%[1.91 µM]	nt
COc1ccc(CCNC(=O)CCc2cn(Cc3ccccc3Cl)c3ccccc23)c(OC)c1	7%	-19%	nt	nt	-11%
CCC(=O)Nc1cccc(-c2nc3ccccc3o2)c1	-4%	-13%	?	18%	-15%
FC(F)(F)c1cnc(-n2cc[nH]c2=S)c(Cl)c1	-2%	-9%	-3%	-42%	-17%
COC(=O)c1ccc(NC(=O)CSc2cn(CC(=O)N3CCCCC3)c3ccccc23)cc1	-3%	-28%	nt	nt	?
CC(OCc1ccccc1)C(NC(=O)OC(C)(C)C)C(=O)NC1COC2CC(n3ccc(=O)[nH]c3=O)OC12 (configuration not stated)	nt	nt	-14%	-1%	nt
CCOC(=O)c1sc(NC(=S)NC(=O)CC(C)C)cc1C	-11%	?	?	5.6µM*	?
COC(=O)c1sc(N2C(=O)C(O)=C(C(=O)c3ccc(C)o3)C2c2ccc([N+](=O)[O-])cc2)nc1C (configuration not stated)	nt	nt	-1%	?	nt
CC1=C(C(=O)OCC(C)C)C2(O)C(=O)c3ccccc3C2(O)N1 (configuration not stated)	?	-10%	3%	41%	7.9µM*
CC(C)(C)c1ccc(-c2nnc(SC3CCOC3=O)n2Cc2ccccc2)cc1 (configuration not stated)	-1%	-7%	?	16µM*	-18%
CCN(C(=O)c1c(-c2ccccc2Cl)noc1C)C1CCCCC1	nt	nt	4%	-5%	nt
CCOC(=O)C(CC)Sc1ncnc2c1c(-c1ccccc1)cn2-c1ccc(OC)cc1 (configuration not stated)	-11%	-23%	nt	nt	-5%
OCC(CO)(CO)N=Cc1cc(Br)ccc1O	1%	5%	-4%	-24%	0%
Cc1cccc(C(=O)c2cnc3ccccc3c2-c2ccccc2)c1	9%	-9%	10µM*	?	-11%
Cc1ccc(C)c(SCC(=O)NNC(=O)c2csc(N3CCOCC3)n2)c1	nt	nt	?	8.9µM*	nt
O=c1/c(=C/c2ccc(O)c([N+](=O)[O-])c2)sc2nc3ccccc3n12	2%	-20%	-1%	-7%	2µM*
Cc1ccccc1-c1nc(-c2cccnc2)no1	1%	0%	28%	-2%	-7%
CCCCn1c(=O)[nH]c(=O)c2c1nc(-c1ccc([N+](=O)[O-])cc1)n2CC	nt	nt	0%	11%	nt
CCNc1ncc2nc(-c3cn(C)c4ccccc34)c(=O)n(Cc3ccc(F)cc3)c2n1	nt	nt	3%	-16%	nt
CCc1nn(CC(=O)Nc2ccc(N(CC)CC)cc2C)c(=O)c2cc3sccc3n12	?	-20%	nt	nt	-15%
SMILES	Tau fibril FP	Tau fluor counter	VP16 counter	RORgamma inh	Tau ThT inhib
Cc1cc(C)c(OCCn2ccnc2)c(C)c1	nt	nt	-10%	-30%	nt
CC(=O)Nc1cccc(NC(=S)Nc2cccc3ccccc23)c1	nt	nt	?	13µM*	nt
CCS(=O)(=O)c1ccc(O)c(Nc2cc(C)nc(SC)n2)c1	10%	-17%	nt	nt	-16%
Cc1ccc(CN2CCSc3ccc(C(=O)N4CCN(c5cccc(C)c5C)CC4)cc32)cc1	0%	-25%	nt	nt	?
CC(=O)Cc1nsc(NC(=O)c2cn(-c3ccccc3)nc2-c2ccc(Br)cc2)n1	?	?	14µM*	?	-17%
CCOC(=O)C1=C(Cc2ccc(F)cc2)C(=O)c2ccccc2C1=O	16µM*	?	-26%	14µM*	10µM*
CCN1CCN(Cc2ccc(NC(=O)c3cc(NC(=O)C(=O)c4c[nH]c5ccccc45)cc(OC)c3)cc2C(F)(F)F)CC1	14µM*	?	?	?	-14%
Cc1ccc(NC(=S)NCc2cccn2C)cc1	6%	-19%	?	4µM*	-6%
Cc1ccc(-c2cc(C3C4C=CCC(C)C4C(=O)N3Cc3ccccc3)ccc2F)cc1 (configuration not stated)	nt	nt	-3%	2%	nt
C=CCC(Nc1ccccc1)C12C=CC(O1)C(C(=O)OC)=C2C(=O)OC (configuration not stated)	-1%	-30%	6.3µM*	5.6µM*	7.9µM*
N#CC1=C(N)NC(SCc2ccc(Br)cc2)=C(C#N)C12CCCCC2	-12%	10µM*[quencher]	?	62%	-19%
CCOC(=O)N1CCC(NC(=O)c2cnn(-c3cccc(F)c3)c2-n2cccc2)CC1	0%	-10%	nt	nt	-12%
Cn1c(N)c(-c2ccccc2)c2ccc([N+](=O)[O-])cc2c1=O	nt	nt	0%	?	nt
c1ccc(-c2nc3ccccc3[nH]2)nc1	2%	-12%	6.3µM*	5.6µM*	-10%
CCS(=O)(=O)c1ncc(Cl)c(C(=O)Nc2ccc(S(=O)(=O)N(C)c3ccccc3)cc2)n1	?	-20%	2.8µM*	2.8µM*	?
Cc1ccc(C)c(NC(=O)CSc2nc(=O)n(CCN(C)C)c3c2CCC3)c1	?	0%	nt	nt	-8%
O=[N+]([O-])c1ccc(-c2nc3ccc([N+](=O)[O-])cc3[nH]2)cc1	?	?	-2%	?	2.8µM*
CCCCC1=CC2=C(OC(C)=O)C(=O)C(C)(OC(=O)c3ccc(Cl)nc3)C(=O)C2=CO1 (configuration not stated)	?	?	-2%	19%	22µM*
CC(C)CC(C(=O)O)N1C(=O)C2C3C=CC(C2C1=O)C1C(=O)N(C(CC(C)C)C(=O)O)C(=O)C31 (configuration not stated)	nt	nt	-2%	-12%	nt
COCc1cc(CN2CCCC2)c(O)c2ncccc12	-13%	-26%	8.9µM*	10µM*	?
O=C(Nc1nnc(SCC(=O)N2CCCc3ccccc32)s1)c1ccc2ccccc2c1	-3%	-22%	5.6µM*	6.3µM*	-4%
O=C(/C=C/c1ccc2c(c1)OCO2)c1cccs1	6%	-4%	?	?	?
CN(c1ccccc1)S(=O)(=O)c1cccc(NC(=O)c2cc(=O)c3ccccc3o2)c1	-27%	13µM*[quencher]	-9%[10 µM]	?	-18%

Bioassay records: PubChem, National Center for Advancing Translational Sciences (NCATS)
